“And” between values parts separate entries of the source, which are not always exact repeats. Equal entries are not always repeated. Inconclusive results are not listed. The source made the active and inactive calls. Unless noted, calls follow the shape of the dose curve; as a rule, active = well fitted curve in the direction sought with a large enough effect; inconclusive = small, poorly fitted or top-dose-only effect, or another doubt; inactive = no such curve, though single readings can be large; an effect the other way counts as inactive or inconclusive.
Legend:
[1] = qHTS assay for small molecule activators of the p53 signaling pathway (AID 651743; active = well fitted activation curve with a large enough effect in the signal ratio, not every such curve was filed as active; the % refers to the signal ratio; also: series mostly up to about 92 µM; % of control where 0% means no effect); conditions: HCT-116 p53RE-bla, beta-lactamase FRET ratio, 16 h; activation: active compounds read high
Procedure, shortened: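 After 16 hours compound treatment at 37 C, HCT-116 cells stably expressing p53RE-driven beta-lactamase were loaded with LiveBLAzer B/G FRET substrate for 2 hours at room temperature. Fluorescence intensity served as the p53 activation read-out.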

[2] = qHTS assay for small molecule activators of the nuclear factor-kappa B (NF-kB) signaling pathway (AID 651749; active = well fitted activation curve with a large enough effect in the signal ratio; the % refers to the signal ratio; also: series mostly up to about 77 µM; % of control where 0% means no effect); conditions: NF-kB-bla ME-180 cells, beta-lactamase FRET ratio, 16 h; active compounds read high
Procedure, shortened: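 Activation measured after 16 hr compound treatment at 37C, 5% CO2, of 2,000 ME-180 cells/well stably expressing an NF-kB response element–driven beta-lactamase reporter, via FRET-disruption fluorescence.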

[3] = qHTS assay for small molecule disruptors of the mitochondrial membrane potential - 1 hr assay (AID 651754; calls by dose curve; also: % is scaled to controls: 0 for no effect and ±100 for the full control effect; nearly all actives have a fitted effect of over 35% in size)
Procedure, shortened: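 Loss of mitochondrial potential shifts the cationic dye from red mitochondrial aggregates to green cytoplasmic monomers. Cells (HepG2) are treated with compound for 1 hr before a 30 min dye incubation at 37C.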

[4] = qHTS assay for small molecule disruptors of the mitochondrial membrane potential - 5 hr assay (AID 651755; calls by dose curve; also: % is scaled to controls: 0 for no effect and ±100 for the full control effect; nearly all actives have a fitted effect of over 40% in size)
Procedure, shortened: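 Membrane-potential dye readout: red aggregate (540 ex/590 em) versus green monomer (490 ex/535 em) fluorescence after 30 min dye loading, following 5 hr compound exposure at 37C of overnight-plated HepG2 cells.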

[5] = target: Tumor necrosis factor (Homo sapiens) (UniProt P01375); assay: qHTS assay to identify small molecules that stimulate Tumor Necrosis Factor-alpha (TNF-alpha) secretion (AID 651757; active = well fitted curve in the direction sought with a large enough effect in the signal ratio; the % refers to the signal ratio; also: 0% is about no effect)
Sequence of Tumor necrosis factor (Homo sapiens) (P01375 whole entry, looked up): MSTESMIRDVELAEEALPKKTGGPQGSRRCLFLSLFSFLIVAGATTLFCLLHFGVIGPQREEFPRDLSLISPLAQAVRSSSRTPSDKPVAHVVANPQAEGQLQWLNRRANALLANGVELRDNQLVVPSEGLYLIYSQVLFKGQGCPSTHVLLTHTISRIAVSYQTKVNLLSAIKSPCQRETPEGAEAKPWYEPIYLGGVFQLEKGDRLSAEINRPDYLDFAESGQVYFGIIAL
Procedure, shortened: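 Human monocytic THP-1 cells are plated, treated with compound and held at 37 C for 17 hrs. Labeled anti-TNF-alpha antibody mixture is then added; after 3 hr at room temperature, TR-FRET signal reports secreted TNF-alpha.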

[6] = qHTS assay for environmental chemicals that activate the Aryl hydrocarbon Receptor (AhR) signaling pathway (AID 651777); conditions: 1A2-DRE human hepatoma cells, luciferase, 24 h; activation: active compounds read high; also: % of control where 0% means no effect; nearly all actives have a fitted effect of over 15% in size
Procedure, shortened: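 Measured luciferase activity, read 30 min after One-Glo addition at room temperature, from human hepatoma cells bearing a dioxin response element–CYP1A2 promoter reporter and exposed to compound for 24 hr at 37 C.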

[7] = target: Peroxisome proliferator-activated receptor alpha (Homo sapiens) (UniProt Q07869); assay: qHTS assay for small molecule agonists of the peroxisome proliferator-activated receptor alpha (PPARalpha) signaling pathway (AID 651778); conditions: PathHunter PPARalpha complementation, chemiluminescence, 6 h; active compounds read high; also: % of control where 0% means no effect
Sequence of Peroxisome proliferator-activated receptor alpha (Homo sapiens) (Q07869 whole entry, looked up): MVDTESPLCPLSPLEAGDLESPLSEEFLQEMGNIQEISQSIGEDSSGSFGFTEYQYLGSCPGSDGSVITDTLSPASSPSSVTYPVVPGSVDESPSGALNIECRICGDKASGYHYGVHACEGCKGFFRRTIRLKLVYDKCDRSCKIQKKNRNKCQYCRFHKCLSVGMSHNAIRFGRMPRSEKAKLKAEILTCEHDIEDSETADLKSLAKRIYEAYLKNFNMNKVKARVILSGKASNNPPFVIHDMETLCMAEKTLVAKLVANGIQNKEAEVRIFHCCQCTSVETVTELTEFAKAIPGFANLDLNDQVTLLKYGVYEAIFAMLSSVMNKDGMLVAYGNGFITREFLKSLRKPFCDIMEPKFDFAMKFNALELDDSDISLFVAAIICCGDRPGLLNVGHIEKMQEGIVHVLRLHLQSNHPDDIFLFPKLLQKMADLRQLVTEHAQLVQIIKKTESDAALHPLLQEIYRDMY
Procedure, shortened: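 Chemiluminescence from complemented enzyme reported PPARalpha activation in cells after 6 hr of compound treatment at 37 C. The detection reagent was incubated for 60 min at room temperature, and compounds were scored as agonists.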

[8] = target: Nuclear receptor ROR-gamma (Homo sapiens) (UniProt P51449); assay: qHTS assay for small molecule antagonists of the retinoid-related orphan receptor gamma (ROR-gamma) signaling pathway (AID 651802);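 also: CHO cells with doxycycline-induced ROR-gamma expression; series mostly up to about 92 µM; % is scaled to controls: 0 for no effect and ±100 for the full control effect; nearly all actives have a fitted effect of over 60% in size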
Sequence of Nuclear receptor ROR-gamma (Homo sapiens) (P51449 whole entry, looked up): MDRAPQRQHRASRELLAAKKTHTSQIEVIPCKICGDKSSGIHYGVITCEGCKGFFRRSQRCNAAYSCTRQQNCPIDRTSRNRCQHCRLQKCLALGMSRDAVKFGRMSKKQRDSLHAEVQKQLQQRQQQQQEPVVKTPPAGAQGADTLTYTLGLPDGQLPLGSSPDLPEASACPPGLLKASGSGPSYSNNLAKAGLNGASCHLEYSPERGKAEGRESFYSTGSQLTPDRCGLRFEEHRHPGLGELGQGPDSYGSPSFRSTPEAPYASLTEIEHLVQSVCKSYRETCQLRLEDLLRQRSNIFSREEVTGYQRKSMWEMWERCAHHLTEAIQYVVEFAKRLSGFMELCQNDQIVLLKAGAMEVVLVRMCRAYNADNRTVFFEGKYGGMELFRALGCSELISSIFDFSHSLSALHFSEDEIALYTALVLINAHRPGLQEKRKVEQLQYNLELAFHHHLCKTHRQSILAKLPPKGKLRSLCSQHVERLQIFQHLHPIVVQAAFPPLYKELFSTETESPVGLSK
Procedure, shortened: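 Steps: cells dispensed; compound or DMSO transferred by pin tool; doxycycline added to induce the ROR response element-driven luciferase; plates held 16hr at 37C; ONE-Glo added and luminescence measured.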

[9] = qHTS assay for small molecule agonists of the antioxidant response element (ARE) signaling pathway measured by Nrf2-dependant transcriptional activity (AID 720636; active = well fitted curve in the direction sought with a large enough effect in the repeat runs; an effect the other way counts as inactive or inconclusive;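 also: HepG2 cells with an ARE-driven luciferase reporter; % of control where 0% means no effect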)
Procedure, shortened: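 In HepG2 cells engineered with an Nrf2-responsive luciferase gene, ARE induction was quantified as luminescence after 16 hr compound treatment at 37 C.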

[10] = qHTS assay for small molecule antagonists of the retinoid-related orphan receptor gamma (ROR-gamma) signaling pathway - cell viability counter screen (AID 720652; active = well fitted curve in the direction sought with a large enough effect in the repeat runs; an effect the other way counts as inactive or inconclusive;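 also: CHO reporter cells with doxycycline-induced ROR-gamma expression; series mostly up to about 92 µM; compound exposure lasted 16 hr before ATP read; % is scaled to controls: 0 for no effect and ±100 for the full control effect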)
Procedure, shortened: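 Steps: seed CHO cells bearing TET-inducible ROR and ROR response element-luciferase; rest 5 hr at 37 C; add compound, then doxycycline; incubate 16 hr; add CellTiter-Glo and read luminescence as ATP-based viability.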

[11] = qHTS assay for small molecule agonists of the antioxidant response element (ARE) signaling pathway measured by Nrf2-dependant transcriptional activity - cell viability counter screen (AID 720653; active = well fitted curve in the direction sought with a large enough effect in the repeat runs; an effect the other way counts as inactive or inconclusive; also: % is scaled to controls: 0 for no effect and ±100 for the full control effect); conditions: ARE-bla HepG2 viability, CellTiter-Glo ATP luminescence, 16 h; active compounds read low
Procedure, shortened: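 Cytotoxicity counter screen: intracellular ATP quantified by CellTiter-Glo luminescence in the same ARE-bla HepG2 plates, after 16 h compound exposure and a 2 h beta-lactamase substrate step.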

[12] = qHTS Assay for Identifying Gametocytocidal Compounds (AID 743244);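 also: % is scaled to controls: 0 for no effect and ±100 for the full control effect; actives lower the fluorescent signal which means gametocytes are killed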; conditions: P. falciparum 3D7 stage III-V gametocytes, alamarBlue, 72 h; max response: active compounds read low
Procedure, shortened: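 Compounds are pinned into medium, gametocytes (stage III–V, 3D7, 20,000 cells/well) added, and plates held 72 h at 37 °C in 5% CO2. AlamarBlue follows for 24 h before fluorescence reading.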

[13] = qHTS assay to identify small molecules that stimulate interleukin-8 (IL-8) secretion (AID 651758; active = well fitted activation curve with a large enough effect in the signal ratio; the % refers to the signal ratio; also: 0% is about no effect)
Procedure, shortened: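 Secreted IL-8 measured homogeneously by TR-FRET (two labelled anti-IL-8 antibodies, 1-3 h at room temperature) after a 16 h, 37 C compound treatment of THP-1 cells at 2000 cells/well.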

CC[C@H]1OC(=O)[C@H](C)[C@@H](O[C@H]2C[C@@](C)(OC)[C@@H](O)[C@H](C)O2)[C@H](C)[C@@H](O[C@@H]2O[C@H](C)C[C@H](N(C)C)[C@H]2O)[C@](C)(O)C[C@@H](C)CN(C)[C@H](C)[C@@H](O)[C@]1(C)O
inactive: activation [1] -5.82% | activation [2] -0.197% | Potency [3] | Potency [4] | Potency [5] | activation [6] 0.789% | max response [7] -5.78% | Potency [8] | Potency [9] | outcome [10] | max response [11] -20.4%

COC(=O)c1ccccc1O
inactive: activation [1] 0.469% and 1.6% | activation [2] -1.33% and 1.01% | Potency [5] | activation [6] 0.888% and 1.53% | max response [7] -2.75% and -2.44% | Potency [8] | Potency [9] | outcome [10] | max response [11] 1.24% and 5.57% | max response [12] 3.79%

c1ccc2ccccc2c1
inactive: activation [1] -7.12% and -1.33% | activation [2] 0.258% and -0.756% | Potency [5] | activation [6] 0.0968% and 0.369% | max response [7] -3.91% and 0.0956% | Potency [8] | Potency [9] | outcome [10] | max response [11] 1.06% and 1.45% | max response [12] 6.18%

OC[C@H]1O[C@@](CO)(O[C@H]2O[C@H](CO)[C@@H](O)[C@H](O)[C@H]2O)[C@@H](O)[C@@H]1O
inactive: activation [2] -1.26% | activation [6] 1.69% | max response [7] 0.569% | Potency [9] | max response [11] -5.77% | max response [12] 6.47%

CC/C=C\C/C=C\C/C=C\CCCCCCCC(=O)O
inactive: Potency [3] | Potency [4] | Potency [5] | activation [6] 0.211% | max response [7] 20% | Potency [8] | outcome [10] | max response [11] -3.01% | max response [12] 13.1%

COC1[C@@H](O[C@@H]2O[C@H](C)[C@@H](O[C@H]3C[C@@](C)(O)[C@H](OC(=O)CC(C)C)[C@H](C)O3)[C@H](N(C)C)[C@H]2O)[C@@H](CC=O)C[C@@H](C)[C@@H](O)/C=C/C=C/C[C@@H](C)OC(=O)C[C@H]1OC(C)=O (stereo partly drawn)
inactive: max response [12] 6%

N[C@H](CC(=O)O)C(=O)O
inactive: max response [12] 2.16%

CCCCC(CC)COS(=O)(=O)O (stereo not drawn)
inactive: activation [2] -1.03% | activation [6] -1.44% | max response [7] -1.27% | Potency [9] | max response [11] 8.31%

CCOc1ccc(S(=O)(=O)O)c2cccnc12
inactive: max response [12] 1.62%

OCc1ccccc1
inactive: activation [2] 0.143% | Potency [3] | Potency [4] | Potency [5] | Potency [13] | activation [6] 0.173% | max response [7] 2.92% | Potency [8] | Potency [9] | outcome [10] | max response [11] -4.76% | max response [12] 0.478%

CCCCCCCCCCCCCCCC(=O)OC[C@H](COP(=O)([O-])OCC[N+](C)(C)C)OC(=O)CCCCCCCCCCCCCCC
inactive: max response [12] 1.23%

OC[C@H]1O[C@@H]2O[C@H]3[C@H](O)[C@@H](O)[C@@H](O[C@H]4[C@H](O)[C@@H](O)[C@@H](O[C@H]5[C@H](O)[C@@H](O)[C@@H](O[C@H]6[C@H](O)[C@@H](O)[C@@H](O[C@H]7[C@H](O)[C@@H](O)[C@@H](O[C@H]1[C@H](O)[C@H]2O)O[C@@H]7CO)O[C@@H]6CO)O[C@@H]5CO)O[C@@H]4CO)O[C@@H]3CO
inactive: Potency [3] | Potency [4] | Potency [5] | Potency [13] | activation [6] 1.89% and -0.569% | max response [7] -0.429% and -5.48% | Potency [8] | Potency [9] | outcome [10] | max response [11] -2.78% and 5.87% | max response [12] -7.1%

O=P(O)(O)O
inactive: activation [2] -0.144% | Potency [3] | Potency [4] | Potency [5] | activation [6] -1.09% | max response [7] -4.49% | Potency [8] | Potency [9] | outcome [10] | max response [11] -2% | max response [12] -3.37%

NC(N)=O
inactive: activation [2] 1.05% | Potency [3] | Potency [4] | Potency [5] | max response [7] -1.08% | Potency [8] | Potency [9] | outcome [10] | max response [11] -1.96%

— PubChem BioAssay (NCATS)
